The panel holds about 83,000 compounds, 20% with a hit somewhere; the sample as a whole holds those more often.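 Growth was measured after 48 h exposure to one concentration of compound in 96-well plates. Values under 10 count as active.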 Unmarked numbers belong to inactive results. Activity calls are given as the source filed them.
Assays:
Assay in all cases: NCI-60 one-dose screen, 48 h (100 = growth as untreated, 0 = no growth, -100 = all killed)
Settings in all cases: 10 µM unless noted
SK-MEL-2 melanoma = system: SK-MEL-2 melanoma
EKVX NSCLC = system: EKVX NSCLC
SN12C renal = system: SN12C renal
UO-31 renal = system: UO-31 renal
TK-10 renal = system: TK-10 renal
ACHN renal = system: ACHN renal
CAKI-1 renal = system: CAKI-1 renal
A498 renal = system: A498 renal
CCRF-CEM leukemia = system: CCRF-CEM leukemia
MOLT-4 leukemia = system: MOLT-4 leukemia
SR leukemia = system: SR leukemia
RPMI-8226 leukemia = system: RPMI-8226 leukemia
OVCAR-8 ovarian = system: OVCAR-8 ovarian
OVCAR-5 ovarian = system: OVCAR-5 ovarian
OVCAR-4 ovarian = system: OVCAR-4 ovarian
SK-OV-3 ovarian = system: SK-OV-3 ovarian
IGROV1 ovarian = system: IGROV1 ovarian
OVCAR-3 ovarian = system: OVCAR-3 ovarian
HS 578T breast = system: HS 578T breast
NCI/ADR-RES ovarian = system: NCI/ADR-RES ovarian

| SMILES | growth (SK-MEL-2 melanoma) | growth (EKVX NSCLC) | growth (SN12C renal) | growth (UO-31 renal) | growth (TK-10 renal) | growth (ACHN renal) | growth (CAKI-1 renal) | growth (A498 renal) | growth (CCRF-CEM leukemia) | growth (MOLT-4 leukemia) | growth (SR leukemia) | growth (RPMI-8226 leukemia) | growth (OVCAR-8 ovarian) | growth (OVCAR-5 ovarian) | growth (OVCAR-4 ovarian) | growth (SK-OV-3 ovarian) | growth (IGROV1 ovarian) | growth (OVCAR-3 ovarian) | growth (HS 578T breast) | growth (NCI/ADR-RES ovarian) |
| --- | --- | --- | --- | --- | --- | --- | --- | --- | --- | --- | --- | --- | --- | --- | --- | --- | --- | --- | --- | --- |
| CCCCCCNc1nc(NCCCCCC)c2[nH]c(NCCCCCC)nc2n1 | 30.2% | 44% | 26.5% | 80.9% | 116% | 100% | 74.1% | 40.3% | -29.6% (active) | -12.5% (active) | -33.4% (active) | -29.4% (active) | 57.3% | -7.94% (active) | -16% (active) | 102% | 68.8% | 26.5% | 55.7% | 90.3% |
| CN1CCN(c2ccc(NC(=O)c3cncnc3Nc3ccc4c(ccn4Cc4cccc(F)c4)c3)cc2)CC1 | 98.1% | 86.1% | 71.5% | 46.3% | 101% | 58.5% | 75.5% | 77% | 11.6% | -2.02% (active) | 10.9% | 46.1% | 34.9% | 65.5% | 66.2% | 97.4% | 77.1% | 80.8% | 68.3% | 75.8% |
| COc1ccc(-c2cc(-c3ccc(OC)cc3)nc(NCCCNc3ccnc4cc(Cl)ccc34)n2)cc1 | 83.9% | 80.4% | -62.3% (active) | 48.9% | 127% | 96.2% | 75.3% | 23.2% | 3.08% (active) | 1.68% (active) | 5.81% (active) | 7.42% (active) | -51.3% (active) | 105% | -16.5% (active) | 76.8% | -62.6% (active) | 91.7% | 83.5% | 71.7% |
| O=C(O)c1cccc(N/C=C/C(=O)c2cc3cc(Br)ccc3oc2=O)c1 | 119% | 102% | 94.1% | 74.9% | 119% | 102% | 86.3% | 92.5% | 101% | 113% | 105% | 101% | 105% | 98.8% | 95.1% | 98.9% | 106% | 95.8% | 94.7% | 104% |
| O=C1/C(=C/c2ccc(Br)cc2)COc2ccc(O)c(O)c21 | 47.2% | 23.2% | -41.1% (active) | -99.2% (active) | 4.99% (active) | -84.2% (active) | -36% (active) | 98.9% | -6.17% (active) | -9.5% (active) | 6.26% (active) | -33.5% (active) | 6.31% (active) | -59.8% (active) | 15.6% | 58.8% | -45.7% (active) | -91.5% (active) | 11.9% | 3.52% (active) |
| CCCCCCCCn1ccc2cc(NC(=O)Cn3cc(CN4CCOCC4)nn3)ccc21 | 100% | 87.9% | 100% | 78.3% | 108% | 98.5% | 83.9% | 99.7% | -31.6% (active) | 35.8% | 87.6% | 94.8% | 102% | 91.1% | 99.5% | 111% | 96.4% | 98.2% | 90% | 115% |
| O=C(CCCCCCCCC(=O)N/N=C\c1cc(Cl)ccc1O)N/N=C\c1cc(Cl)ccc1O | 18.6% | 54.7% | 28.7% | 19% | 45.7% | 9.47% (active) | 11.6% | 73.4% | 12.1% | 15.3% | 14.1% | 31.9% | 25.9% | 62% | 23% | 41.1% | 30.2% | 31.4% | 66.3% | 17.4% |
| C=CC(=O)N1CCN(c2ccc3cccc(NC(=O)c4cnc(C)cn4)c3n2)CC1 | 29.7% | 66.6% | 9.63% (active) | 0.645% (active) | 23.2% | 5.43% (active) | 4.05% (active) | -12.7% (active) | 32.1% | 35.7% | 9.43% (active) | 43.3% | 27.2% | 71.5% | 43.7% | 11.1% | 9.7% (active) | 43.5% | 34.3% | 30.9% |
| CCNC(=O)Oc1ccc(/C(=C(/C)Cc2ccc(OC)cc2)c2ccc(OCCN3CCCC3)cc2)cc1 | 110% | 76.2% | 75.6% | 57.8% | 88.1% | 92.4% | 82.3% | 91.9% | 45.8% | 31.6% | 6.92% (active) | 44% | 89.8% | 83.8% | 74.1% | 88% | 88% | 77.5% | 70.9% | 85.9% |
| Nc1ncnc2c1c(-c1ccc(Oc3ccccc3)cc1)nn2CC1SSCC1O (stereo not given) | 56.8% | 4.11% (active) | 49.1% | -3.62% (active) | 8.91% (active) | 25.9% | 42.5% | 27.8% | 9.92% (active) | -33.3% (active) | -16.2% (active) | 38% | 67.7% | 81.4% | 67.4% | 44.3% | 15.6% | 11.9% | 66.7% | 77.5% |
| O=c1ccc2nc(C(F)(F)F)nn(-c3ccccc3)c-2c1 | 78.3% | 95.8% | 67.9% | 24% | -98% (active) | -89% (active) | 56% | 80% | -0.269% (active) | -20.5% (active) | -11.3% (active) | 45.8% | 73.1% | 102% | 79.8% | 79.3% | 71.7% | -26.1% (active) | 74% | 84% |
| CC1=NN(c2ccc(Cl)cc2)CC1(C)N=O (stereo not given) | 105% | 70.1% | 88.4% | 32.8% | 105% | 15.2% | 60.4% | 101% | 34% | 44.6% | 33% | 89.3% | 88.2% | 126% | 77.3% | 114% | 103% | 62.1% | 82.9% | 94.4% |
| FC(F)(F)c1[nH]ncc1-c1nc2c(N3CCCCC3)cc3[nH]ncc3c2c2c1CCCC2 | -34% (active) | 13.2% | 2.49% (active) | -19.6% (active) | 1.88% (active) | 4.67% (active) | 5.43% (active) | -71.6% (active) | 4.61% (active) | -0.165% (active) | -4.82% (active) | -6.13% (active) | 7.14% (active) | 6.62% (active) | 24.3% | -25% (active) | -8.41% (active) | -2.67% (active) | -11.8% (active) | 44.8% |
| CCOC(=O)c1c(-c2ccc(Cl)cc2)c(C#N)c2c(C#N)c(N)nn2c1N | 52.5% | 60.1% | 79.1% | 66.4% | 84.4% | 72% | 66% | 29.3% | 30.5% | 25.6% | 11.9% | 49.3% | 75.9% | 83.4% | 77.3% | 84.1% | 62.2% | 65.4% | 75.3% | 63.1% |
| CC(=O)Nc1c(Cl)cc(Cl)c2c1Cc1cc([N+](=O)[O-])ccc1-2 | 105% | 59.4% | 80.3% | 91.1% | 99.4% | 82.3% | 84.5% | 102% | 89.7% | 87% | 47.9% | 87.1% | 74.8% | 108% | 9.59% (active) | 87.3% | 91.2% | 80.5% | 65.4% | 83.5% |

Reference: PubChem BioAssay (NCI)
